Only some compounds are listed: those with a hit (about 8.1% of all), similar ones and a draw of the others.
MCF10A rereplic: A quantitative high throughput screen for small molecules that induce DNA re-replication in MCF 10a normal breast cells; MCF 10A DNA re-replication, Hoechst nuclear intensity, 48 h; Potency, µM (series often up to 46.1 µM), for the others: at the top dose activity, positive = re-replication, actives largely listed as activators; actives 2.9% (n = 350,000); also: % of control where 0% means no effect; nearly all actives have a fitted effect of over 50% in size
ELG1 DNA repair: qHTS screen for small molecules that inhibit ELG1-dependent DNA repair in human embryonic kidney (HEK293T) cells expressing luciferase-tagged ELG1; HEK293T ELG1-luciferase reporter, luminescence, 16 h; DNA damage induced by 5-fluorouridine; Potency, µM (highest dose often 46.1 µM), inactives show at the highest dose activity change, negative = inhibition, hits mostly inhibitors; actives 2.3% (n = 330,000); also: % is scaled to controls: 0 for no effect and ±100 for the full control effect; nearly all actives have a fitted effect of over 55% in size
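Reporter activity after DNA damage by 5-fluorouridine is monitored. Compound-treated cells incubate 16 hr at 37 °C, then ONE-Glo is added for 30 min before luminescence reading.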
KB-3-1 tox: qHTS assay for MDR1-selective chemotherapeutics: Primary screen using the parental adenocarcinoma cell KB-3-1 | actives 1.4% (n = 400,000) | Potency, µM (highest dose often 46.1 µM), actives largely listed as cytotoxic | KB-3-1 viability, CellTiter-Glo ATP luminescence, 72 h; also: % is scaled to controls: 0 for no effect and ±100 for the full control effect; nearly all actives have a fitted effect of over 60% in size
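Screening of KB-3-1 cells (DMEM, 10% FBS, phenol-red free) ran from lowest to highest compound concentration; after 72 h at 37 °C viability was read luminescently and curves fitted.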
KB-V1 MDR tox: qHTS assay for MDR1-selective chemotherapeutics: Primary screen using the drug-selected MDR subline cells KB-V1 | KB-V1 MDR cells viability, CellTiter-Glo, 72 h | Potency, µM (top dose mostly 46.1 µM), usual class: cytotoxic | actives 3.4% (n = 400,000); also: % is scaled to controls: 0 for no effect and ±100 for the full control effect; nearly all actives have a fitted effect of over 60% in size
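Compound-treated KB-V1 multidrug-resistant cells, 72 h, 37 degrees C; viability by CellTiter-Glo. Fitted qHTS curves give the values.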
SW480 rerep: A quantitative high throughput screen for small molecules that induce DNA re-replication in SW480 colon adenocarcinoma cells | SW480 DNA re-replication, Hoechst DNA content imaging, 48 h | Potency, µM (titrated, usually from 46.1 µM), for the others: at the top dose re-replication activation, actives largely listed as activators | actives 1.8% (n = 340,000) | AID 624297, 2012; also: % of control where 0% means no effect; nearly all actives have a fitted effect of over 55% in size
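Treated cells incubate 48 hr (37 C, 5% CO2), are stained 40 min with Hoechst, and nuclear fluorescence is enumerated; a rise in nuclei with high DNA signal marks re-replication.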
Starred values were filed as active, the others as inactive; i = inactive; ? = inconclusive; / = no result given; [ ] = another dose, or the depositor's remark. Calls follow the shape of the dose curve; as a rule, active = well fitted curve in the direction sought with a large enough effect; inconclusive = small, poorly fitted or top-dose-only effect, or another doubt; inactive = no such curve, though single readings can be large; an effect the other way counts as inactive or inconclusive. Potency is read from the fitted curve at half-maximal effect.

SMILES	MCF10A rereplic	ELG1 DNA repair	KB-3-1 tox	KB-V1 MDR tox	SW480 rerep
O=C(CSC1=Nc2ccccc2C2=NC(c3ccccc3)C(=O)N12)NC1CCCCC1 (stereo unspecified)	?	-11%	i	i	-1%
O=C(NCc1ccco1)/C(=C/C=C\c1ccccc1)NC(=O)c1ccc(Br)o1	?	?	?	4.1µM*	?
O=c1c2ccccc2[nH]c(=S)n1CCC1=CCCCC1	4%	?	i	i	-6%
O=C(Nc1cccc(-c2cn3ccccc3n2)c1)C1CC1	?	?	?	18µM*	-7%
COc1ccc(C(=O)/C=C/c2ccc(N3CCCCC3)c([N+](=O)[O-])c2)c(OC)c1	12µM*	-5%	i	?	?
COc1ccc([C@H]2CC(=O)C=C(c3cc(C=O)ccc3OC)C2)cc1	?	-25%	16µM*	?	9.2µM*
COc1ccc(/C=C/C(=O)NC2CCCCCCC2)cc1S(=O)(=O)N1CCOCC1	?	-5%	?	23µM*	/
COc1cc(-c2cc(NC=O)c3ncc(-c4cccc(C(=O)N(C)C)c4)n3c2)cc(OC)c1OC	/	/	i	i	/
COc1ccccc1-c1cc(C(=O)NCc2ccccc2)no1	14%	2%	i	i	3%
Cc1ccc(C(=O)N2CCCC(CCC(=O)N3CCN(c4ccccn4)CC3)C2)cc1 (stereo unspecified)	1%	-23%	i	i	22%
C=CCN1C(=O)C2(NC(=O)c3ccccc3N2)c2ccccc21 (stereo unspecified)	?	8%	?	?	18µM*
O=C(Nc1cccc2ccccc12)c1ccc([N+](=O)[O-])o1	5.8µM*	?	?	?	?
O=C(/C=C/c1ccc(F)cc1)N1CCN(c2ccccn2)CC1	4%	?	i	i	-12%
Cc1ccc(NC(=O)CCc2nnc(SCC(=O)Nc3ccccc3C)n2C)cc1Cl	-2%	5%	i	i	5%
O=C(N/N=C/c1cccc2ccccc12)c1cc2ccccc2o1	12µM*	-9%	?	?	114%
C=CCn1c(SCC(=O)c2cccs2)nc2sc(C)cc2c1=O	?	?	i	7.3µM*	0%
O=C(c1cc(-c2ccncc2)nc2ccccc12)N1CCN(c2ncccn2)CC1	8%	23µM*	i	?	16%
O=C(Oc1ccc(Cl)c2cccnc12)N1CCOCC1	0%	-1%	i	i	-4%
Cc1ccc(S(=O)(=O)N(C)C)cc1NC(=O)Cn1c(CN2CCOCC2)nc2ccccc2c1=O	-3%	-8%	i	i	-25%
CC(C)(C)SCCNC(=O)c1ccccc1	-3%	?	i	i	0%
O=C(Nc1ccccc1)/C(=C\c1ccc2c(c1)OCO2)NC(=O)c1ccco1	9.2µM*	24%	i	i	?
CC(=O)N(C(C)=O)c1cccc2c(N(C(C)=O)C(C)=O)cccc12	11%	16%	i	i	-21%
Cc1cc2nc(C)n(CCCNC(=O)Nc3cccc4ccccc34)c2cc1C	?	?	?	16µM*	5%
O=C(COC(=O)C1COc2ccccc2O1)c1ccccc1 (stereo unspecified)	/	/	i	?	/
CCOC(=O)C(C)Sc1nc(-c2ccccn2)ncc1OC (stereo unspecified)	20%	-11%	i	?	0%
SMILES	MCF10A rereplic	ELG1 DNA repair	KB-3-1 tox	KB-V1 MDR tox	SW480 rerep
COC(=O)c1c(NC(=O)C2SC(=NC3CCCCC3)C(C(N)=O)=C2N)sc2c1CCCC2 (stereo unspecified)	?	-4%	i	i	-8%
NC(c1csc(Nc2ccc(C(=O)c3ccccc3)cc2)n1)c1ccccc1Cl (stereo unspecified)	/	/	?	21µM*	/
CC(=O)OC(C)C1C2=C(C(=O)CC1(C)O)C(=O)c1c(ccc(-c3ccc4c(c3O)C(=O)C3=C(C4=O)C(C(C)OC(C)=O)C(C)(O)CC3=O)c1O)C2=O (stereo unspecified)	14%	/	?	?	16%
COc1cccc(N2CCc3c(C)nc4ccc(Cl)cc4c32)c1	?	23µM*	?	16µM*	?
O=C(c1c(F)cccc1F)N1CCN(c2ccccc2F)CC1	9%	0%	i	?	-3%
CC1=NN(C(=O)COc2ccccc2C)C(O)(c2ccc(Cl)cc2)C1 (stereo unspecified)	25%	-10%	i	13µM*	-85%
COc1ccc(C(=O)NC(=S)N2CCN(c3ccccc3O)CC2)cc1	-5%	-25%	i	21µM*	3%
O=C(c1cccc(C(=O)N2CCN(c3ccccc3F)CC2)c1)N1CCN(c2ccccc2F)CC1	13%	16µM*	i	i	3%
CCCCN(C)S(=O)(=O)c1ccc(C(=O)Nc2nnc(CSC)o2)cc1	-6%	?	?	?	?
COc1ccc(S(=O)(=O)N(C(=O)c2ccncc2)c2ccc(OC(=O)c3ccncc3)cc2)cc1	14%	-26%	i	i	7%
COc1ccc(S(=O)(=O)NCCc2sc(C)nc2C)cc1	/	/	i	?	/
OCCNc1nc(SCc2ccccc2)nc2sc3c(c12)CCC3	?	25%	i	7.3µM*	-10%
O=C(Nc1cccc(Cl)c1)Nc1nc(-c2ccccc2)cs1	0.82µM*	?	i	i	6%
COc1cc(/C=N/Nc2ncc(C(F)(F)F)cc2Cl)cc(OC)c1OC	?	?	i	?	7.3µM*
COc1ccccc1/C=C/c1ccc2ccccc2n1	/	/	i	i	/
CCS(=O)(=O)Nc1ccc(C2=NN(C(=O)c3ccccc3)C(c3cccs3)C2)cc1 (stereo unspecified)	?	16µM*	i	i	7%
Cc1cc(/C=N/NC(=O)c2cccs2)c(C)n1-c1ccccc1	?	?	16µM*	?	-2%
Cc1nc(SCC(=O)N2CCOCC2)c2c3c(sc2n1)CCC3	-12%	21µM*	i	i	-11%

Compound activity from PubChem BioAssay.
